KCNQ2 pot: enhances the rat KCNQ2 potassium channel; CHO-K1 KCNQ2, FluxOR thallium flux fluorescence; stronger effect = higher value; B-score at 10 µM; 310,000 compounds, 0.54% hits; O88943;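 active = fluorescence ratio B-score at least 3 SD of library B-scores, with initial fluorescence B-score within 3 of them, cut at about 5.3 in these data; same plate scores as AID 2156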;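 note: B-score of peak minus minimum over baseline fluorescence ratio after K+ and Tl+ stimulus; positive B-score means potentiation of KCNQ2 with more thallium influx and brighter signal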
Target sequence (O88943 whole entry, looked up): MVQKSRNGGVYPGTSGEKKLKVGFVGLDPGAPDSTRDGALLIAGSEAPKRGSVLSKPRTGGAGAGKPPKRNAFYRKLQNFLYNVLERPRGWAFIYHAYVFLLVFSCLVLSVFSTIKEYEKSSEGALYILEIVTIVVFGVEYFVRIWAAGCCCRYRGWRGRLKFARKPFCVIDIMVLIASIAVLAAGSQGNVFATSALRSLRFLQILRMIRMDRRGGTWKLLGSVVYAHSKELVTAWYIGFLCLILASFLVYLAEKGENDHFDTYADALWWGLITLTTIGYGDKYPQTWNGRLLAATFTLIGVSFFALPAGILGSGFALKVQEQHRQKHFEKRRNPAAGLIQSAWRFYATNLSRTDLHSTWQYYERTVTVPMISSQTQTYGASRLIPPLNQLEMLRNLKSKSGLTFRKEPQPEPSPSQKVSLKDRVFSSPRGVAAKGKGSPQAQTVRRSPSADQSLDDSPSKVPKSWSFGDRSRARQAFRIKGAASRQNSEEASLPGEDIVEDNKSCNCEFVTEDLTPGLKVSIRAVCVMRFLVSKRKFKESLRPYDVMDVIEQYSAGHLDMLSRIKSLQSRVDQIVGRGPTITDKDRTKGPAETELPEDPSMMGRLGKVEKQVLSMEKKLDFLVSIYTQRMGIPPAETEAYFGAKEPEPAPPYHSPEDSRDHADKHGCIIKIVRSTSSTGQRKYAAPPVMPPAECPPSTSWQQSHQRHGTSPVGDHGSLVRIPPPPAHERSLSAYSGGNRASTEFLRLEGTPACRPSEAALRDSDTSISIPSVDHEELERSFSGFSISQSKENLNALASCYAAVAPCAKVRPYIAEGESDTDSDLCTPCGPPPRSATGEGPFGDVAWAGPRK
KCNQ2 block: inhibitors of rat KCNQ2 potassium channel; 310,000 compounds, 1.1% hits; B-score at 10 µM; AID 2156; O88943; CHO-K1 KCNQ2, FluxOR thallium flux, 20 min; stronger effect = lower value;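 active = fluorescence ratio B-score at most minus 3 library SDs, with starting brightness B-score within 2 library SDs, cut at about -5.5 in these data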
An asterisk follows results filed as active; i = inactive; · = no result shown. Only some compounds are listed: those with a hit (about 1.6% of all), similar ones and a draw of the others.

SMILES	KCNQ2 pot	KCNQ2 block
COc1cccc(N2CCN(c3ncnc4c3[nH]c3ccc(F)cc34)CC2C)c1 (stereo not given)	-11.2	-11.2*
CCc1cc(C(=O)c2ccc(Br)cc2)c(NC(=O)CN(CC)CC)s1	-5.71	-5.71*
O=C(Nc1ccc(Br)cc1)/C(=C/c1cccc([N+](=O)[O-])c1)NC(=O)C1CCCCC1	-7.65	-7.65*
COc1ccc(/C(C)=N/Nc2cccc(C(=O)O)c2)cc1OC	·	i
CCCCSCCCNC(=O)Nc1ccc(C)c(C)c1	8.69*	i
c1ccc(-c2cc3c(N4CCN(c5ncccn5)CC4)ncnc3s2)cc1	·	i
CCn1c(CNc2cccc(Cl)c2)nnc1SCC(=O)OC1CCCCC1	·	i
O=C(c1ccc(Cl)c(S(=O)(=O)NCc2ccccc2)c1)N1CCN(c2ccccn2)CC1	-5.77	-5.77*
Cc1ccccc1NC(=O)CCNS(=O)(=O)c1cccc2nsnc12	0.46	i
O=C(O)CCCNC(=O)Nc1ccccc1	0.71	i
Cc1nn(CC(=O)NCC(C)c2ccccc2)c(=O)c2cccn12 (stereo not given)	0.04	i
CCN(CC)CCNCc1cc(Br)ccc1OCC(=O)NCc1ccccc1	·	i
CS(=O)(=O)N(CC(=O)N1CCc2ccccc2C1)c1cccc(F)c1	·	i
Cn1c(-[n+]2c(-c3ccccc3)cc(-c3ccccc3)cc2-c2ccccc2)nc2c([N+](=O)[O-])cccc21	·	i
COc1cc(CNC(=O)c2cc3ccccc3oc2=O)cc(OC)c1OC	0.73	i
COc1ccc(NC(=O)c2cn(-c3ccccc3)nc2-c2cc3ccccc3o2)cc1	-6.01	-6.01*
CCCC[C@@H]1CNC(=O)C(=O)N1CCc1cccc2ccccc12	1.96	i
O=C(COC(=O)Cc1n[nH]c(=O)c2ccccc12)Nc1ccc(Cl)cc1F	·	i
CC(=O)OC[C@H]1O[C@@H](n2ncc(=O)[nH]c2=O)[C@H](OC(C)=O)[C@@H]1OC(C)=O	0.09	i
CN(C)c1nc(SCC(=O)Nc2ccccc2)nc(N2CCOCC2)n1	6.36*	i
CCN(c1ccccc1)S(=O)(=O)c1cc(C(=O)Nc2cccc(Cl)c2)ccc1F	-8.11	-8.11*
Fc1ccc(Nc2nc(N3CCOCC3)c3ccccc3n2)cc1	·	i
NC(=NCCc1ccccc1)NC(=O)c1cc(Cl)ccc1O	·	i
O=c1c2ccccc2nc(-c2ccco2)n1Cc1ccccc1	·	i
CNC(=O)c1ccsc1NC(=O)C1CCCN1S(=O)(=O)c1cccs1 (stereo not given)	·	i
SMILES	KCNQ2 pot	KCNQ2 block
O=C(C(Cc1ccccc1)n1cccc1)N1CCN(c2ccccc2)CC1 (stereo not given)	·	i
O=C1CCCCN1CCC(=O)N1CCCC(Nc2ccccc2)C1 (stereo not given)	1.48	i
CCN(CC(=O)Nc1ccccc1C(F)(F)F)C(=O)CSCc1ccc(C)cc1	·	i
CCOC(=O)c1c(NC(=O)C2c3ccccc3Oc3ccccc32)sc(C(C)=O)c1C	-5.7	-5.7*
C/C(=N\NC(=O)c1nnn(-c2nonc2N)c1CN1CCC(C)CC1)c1cccc(Br)c1	-5.74	-5.74*
C=CCSc1nc(-c2ccc(OC)cc2)c(C#N)c(=O)n1CC=C	0.83	i
C=CCOC(=O)C1=C(C)N=C2SCCC(=O)N2C1c1ccc(OC(=O)c2ccco2)cc1 (stereo not given)	·	i
Cc1cccc(C)c1OCC(=O)NCc1ccccc1	-6.38	-6.38*
O=S(=O)(NCc1ccccn1)c1ccc(Cl)s1	0.04	i
Cc1cc(C)c(NC(=O)CN(c2ccccc2)S(=O)(=O)N(C)C)c(C)c1	-5.61	-5.61*
O=C(COc1ccccc1)NCc1ccccc1	0.27	i
Cc1ccc(S(=O)(=O)N(C(=N)N)c2nc(N(C)C)nc(N(C)C)n2)cc1	·	i
CN1CN(C)C(c2ccncc2)=C1c1ccncc1	0.83	i
Cc1ccc(CNC(=O)c2ccc3c(=O)[nH]c4c(C(=O)NCC5CCCO5)sc(=S)n4c3c2)cc1 (stereo not given)	·	i
COC(=O)c1cccc(NC(=O)c2cc(OC)c(OC)c(OC)c2Br)c1	·	i
COc1ccccc1C(=O)Nc1c(C(=O)N(CCN(C)C)Cc2ccco2)oc2ccccc12	-6.98	-6.98*
COc1ccc(OCC(=O)NC2CCCN(Cc3ccc(Cl)cc3)C2)cc1 (stereo not given)	·	i
COc1cc2c(cc1OC)CN(C(=O)c1oc3ccccc3c1C)CC2	·	i
CCN(CC(=O)Nc1cc(S(=O)(=O)N2CCCCC2)ccc1Cl)Cc1ccccc1	-7.75	-7.75*
COc1cccc(CN2CCN(C(=O)c3cc(-c4ccncc4)nc4ccc(C)cc34)CC2)c1	-5.86	-5.86*
CCc1ccc(-c2nc(CS(=O)CC(=O)NCc3ccc4c(c3)OCO4)c(C)o2)cc1 (stereo not given)	2.08	i
CC(=O)N(CCC(c1ccco1)C(C)C)Cc1ccc(Cl)cc1 (stereo not given)	·	i
CCN1CCN(S(=O)(=O)c2ccc(Cl)c(C(=O)Nc3ccccc3N3CCCC3)c2)CC1	·	i
COc1ccccc1C(=O)N/N=C(\C)c1cccnc1	2	i
O=C(CCSCc1ccccc1F)NCc1ccc(F)cc1	·	i
SMILES	KCNQ2 pot	KCNQ2 block
O=C(NNC(=O)c1cccc2ccccc12)c1ccc2c(c1)OCO2	·	i
Cc1ccc(OCCNCc2ccccc2)c(C)c1	·	i
CC1CCCC(NC(=O)COC(=O)Cc2ccc(Br)cc2)C1C (stereo not given)	0.24	i
CCSc1nnc(NC(=O)c2cc(OC)c(OC)c(OC)c2)s1	0.05	i
C=CCN1CCN(C(=O)c2ccc3c(c2)OCO3)CC1	0.29	i
COC(=O)c1cn(C(=O)/C=C/c2ccc(OC)c(OC)c2)c2ccccc12	0.04	i
Cc1noc(C)c1CSc1ncnc2sc3c(c12)CCCCC3	5.53*	i
Cc1ccc(NC(=O)C[n+]2ccccc2)cc1C	0.86	i
Cc1nn(S(=O)(=O)c2ccc(Br)cc2)c(C)c1S(=O)(=O)N1CCOCC1	·	i
COC(=O)c1ccc2c(=O)[nH]c(COC(=O)CCC(=O)c3ccc(Cl)cc3)nc2c1	·	i
Cc1cc(C(C)(C)C)oc1C(=O)N(CC(=O)NC1CCCC1)c1c(C)cccc1C	-7	-7*
COc1ccc(CSC2=CS(=O)(=O)c3ccccc3N2)cc1	0.25	i
CC1(C)Cc2cccc(OCC(=O)OCC(=O)NCc3ccccc3)c2O1	0.23	i
CCOC(=O)c1oc2ccccc2c1NC(=O)c1ccc(Cl)s1	-7.56	-7.56*
COC(=O)c1c(O)cc(C(C)(C)C)n(-c2ccc(F)cc2)c1=O	1.55	i
COc1ccccc1N(Cc1ccccc1)S(=O)(=O)c1cccc(C(=O)Nc2ccc(C)cn2)c1	-7.14	-7.14*
CC(=O)N[C@@H](Cc1c[nH]c2ccccc12)C(=O)NCc1ccccc1	·	i
COc1ccc(-c2cc(C(=O)NN3CCOCC3)c3ccccc3n2)cc1OC	0.26	i
O=C(NNc1ccccc1[N+](=O)[O-])Nc1cccc(Cl)c1	·	i
CCCOc1ccc(C(=O)N/N=C/c2c[nH]c3ccc(Br)cc23)cc1	0.13	i
